Dicer inh = inhibitors of Dicer pre-microRNA processing, primary screen, biochemical, cat-ELCCA, chemiluminescence; Endoribonuclease Dicer (Homo sapiens), Q9UPY3; cat-ELCCA pre-miR-21 Dicer processing; stronger effect = higher value; z-score at 25 µM; 6% of 47,000 active; AID 1347074, 2019; in the data active means z-score above about 3, passing the limit was not always enough;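 further: higher signal means more uncleaved substrate so more Dicer inhibition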
Each line names hits and unclear results; the compound was inactive in the other large screens. Shown is part of a subset that was picked to be rich in hits.

O=C(CSc1ncnc2sc(-c3ccccc3)cc12)c1cccs1	none
O=C(Nc1nc2ccccc2c(=O)s1)c1ccc([N+](=O)[O-])cc1	none
CC(C)(C)C(=O)NC(=S)Nc1cccc(C(F)(F)F)c1	none
CCOc1ccc(C2c3c(oc4ccccc4c3=O)C(=O)N2Cc2ccc3c(c2)OCO3)cc1OCC (stereo not given)	none
CCCC(C)NC(=O)Cn1cnc2c1c(=O)n(C)c(=O)n2C (stereo not given)	none
O=[N+]([O-])c1cccnc1Oc1ccc(OCc2ccccc2)cc1	none
Cc1ccc2c(c1)CCCN2C(=S)Nc1c(C)cccc1C	none
CSc1ccc(/C=C/c2nc3n(n2)C=COc2ccccc2-3)cc1	none
CCOC(=O)N1CCc2c(sc3[nH]c(=S)n(-c4ccc(Cl)cc4)c(=O)c23)C1	none
CCOC(=O)C1=C(C)Nc2nc3ccccc3n2C1c1ccccc1C (stereo not given)	none
COc1cccc(C2C3=C(CC(C)(C)CC3=O)Nc3ccc4ccccc4c32)c1 (stereo not given)	none
CCOC(=O)c1c(NC2SC(=O)N(c3ccccc3)C2=O)sc(C)c1C (stereo not given)	none
CCCCOC(=O)C1=C(C)NC2=C(C(=O)CC(C)(C)C2)C1c1ccc(Cl)cc1 (stereo not given)	none
Brc1ccc(CN2CCN(Cc3ccco3)CC2)cc1	Dicer inh 4.5
Cc1ccc(/C=C2\NC(=S)NC2=O)cc1	Dicer inh 4.7
Cc1ccc(C2CC(C(F)(F)F)n3ncc(C(=O)NCC4CCCO4)c3N2)cc1 (stereo not given)	none
Nc1c(C(=O)NNC(=S)NCc2ccccc2)cnn1-c1ccccc1	none
CC(C(=O)NNC(=O)C1CC1)n1nnc(-c2cc(C(F)(F)F)cc(C(F)(F)F)c2)n1 (stereo not given)	none
O=C1NC(c2ccccc2Cl)Nc2sc3c(c21)CCCC3 (stereo not given)	Dicer inh 5.9
Cc1ccc(C2Nn3c(C)nnc3SC2C(=O)Nc2ccc(C)cc2C)cc1 (stereo not given)	none
Cc1ccc(-c2nnc3c4cnn(-c5ccccc5)c4ncn23)cc1	none
O=C(NC1=NCCS1)c1cc2ccccc2o1	Dicer inh 3.6
CC(C(c1cccs1)c1c(N)n(C)c(=O)n(C)c1=O)[N+](=O)[O-] (stereo not given)	none
COC(=O)c1ccc(S(=O)(=O)N2CCC(O)CC2)n1C	none
Cc1cc(F)ccc1S(=O)(=O)N(C(=O)c1cccnc1)c1ccc2oc(=O)sc2c1	Dicer inh 4.84
O=C(NCc1cccnc1)c1cccc2c1OCCCO2	none
CCOC(=O)C1=C(C)NC2=C(C(=O)CC(c3ccccc3)C2)C1c1ccccc1Cl (stereo not given)	Dicer inh 3.7
O=C(C1=NNCC1c1ccccc1)c1ccccc1 (stereo not given)	none
Cc1ccccc1CO/N=C\c1[nH]ncc1Br	none
O=C1Nc2ccc(Br)cc2C(c2ccccc2)C1N1CCCCC1 (stereo not given)	none
CCSCCOC(=O)C1=C(C)NC2=C(C(=O)CCC2)C1c1ccccc1OCc1ccccc1 (stereo not given)	Dicer inh 6
COCCCn1c(=S)[nH]c2cc(Cl)ccc2c1=O	none
CCOC(=O)c1sc(SCc2ccccc2)c(S(=O)(=O)C(C)C)c1N	none
CCSc1sc(C(=O)O)c(-c2ccc(Cl)cc2)c1C#N	none
O=S(=O)(NCCCCNS(=O)(=O)c1cccc2cccnc12)c1cccc2cccnc12	Dicer inh 5.5
COc1nc(-c2ccc(C)cc2)ccc1-c1noc(-c2cccnc2)n1	Dicer inh 3.5
Cc1cc(C)c(C#N)c(SC(C(=O)Nc2ccc(C(C)C)cc2)c2ccccc2)n1 (stereo not given)	none
O=C1OC(c2ccc(Cl)cc2)Sc2ccccc21 (stereo not given)	none
Cc1c(-c2ccccc2)nc2sc3c(c2c1N)CCCC3	none
C/C(Nc1ccccc1F)=C1/CCOC1=O	none
CC(C)C12CN3CC(C(C)C)(CN(C1)C3c1cc(Br)ccc1O)C2=O (stereo not given)	none
O=C1Sc2ccc(S(=O)(=O)Nc3ccc(F)cc3)c3cccc1c23	Dicer inh 3.5
N#CCCN(CCc1ccccn1)C(=O)Nc1ccc(F)cc1	none
O=C(C1CC1)N1CCc2ccccc21	Dicer inh 3.3
COc1ccc(CN2COc3ccc(Br)cc3C2)cc1	none
COCCN1C(=O)C(=O)/C(=C(\O)c2ccc(C)cc2)C12C(=O)N(C)c1ccccc12 (stereo not given)	none
CC(C)Cc1ccc(C(C)C(=O)Nc2nn(C)c3ccccc23)cc1 (stereo not given)	none
Cc1cc(Br)ccc1NC(=O)C1Sc2nnc(C)n2NC1c1ccccc1 (stereo not given)	none
CCn1c(-c2cccs2)n[nH]c1=S	none
O=C1c2ccccc2C(=O)C1(Nc1ccc(Cl)c(Cl)c1)c1ccccc1	none
Cc1ccc(S(=O)(=O)Nc2ccc(N(C)C)cc2)cc1	Dicer inh 3.8
N/C(=N\OC(=O)c1ccc(Cl)cc1)c1cnccn1	none
O=C1C(=O)N(CCCN2CCOCC2)C(c2ccc(Cl)cc2)/C1=C(\O)c1ccc(F)cc1 (stereo not given)	none
CN(C)/C=C/C(=O)c1cc(OCC(F)(F)F)ccc1OCC(F)(F)F	none
CN1CNc2c(c(=O)n(C)c(=O)n2C)C1	none
O=C1c2cccc3c(N4CCSCC4)ccc(c23)C(=O)N1c1ccccc1	none
CC(=O)N1N=C(c2ccc(C)cc2)OC1c1cccnc1 (stereo not given)	none
Cc1nn(C2c3ccccc3Oc3ccccc32)c(=S)s1	none
CCC(C)NC(=O)c1c(OC)ccc([N+](=O)[O-])c1OC (stereo not given)	none
Cc1ccccc1NC(=O)Nc1cc(-c2ccccc2)nn1C	none
N#C/C(=N\OS(=O)(=O)c1ccc(Cl)cc1)S(=O)(=O)c1cccs1	none
Cc1ccc(S(=O)(=O)Oc2c(Cl)cc(C(C)(C)C)cc2Br)cc1	none
NS(=O)(=O)c1ccc(NC(=O)CCC(=O)O)cc1	Dicer inh 3.4
Cc1ccc(/C(O)=C2/C(=O)C(=O)N(CCCN(C)C)C23C(=O)N(C)c2ccccc23)cc1F (stereo not given)	none
CC1CC(C)(C)N(C(=O)CN2C(=O)CCC2=O)c2ccccc21 (stereo not given)	none
C[C@]12CC=CCC1CCC1C2CC[C@](C)(C(=O)O)C1/C=C1/Nc2ccccc2C1=O (stereo not given in full)	Dicer inh 3.9
CCn1c2ccccc2c2cc(C3C(C(=O)OCCOC)=C(C)NC4=C3C(=O)CCC4)ccc21 (stereo not given)	Dicer inh 3.6
CCOC(=O)C1=C(Nc2ccc(OS(=O)(=O)c3ccc(Cl)cc3)cc2)C(=O)N(C(C)(C)C)C1	none
Cn1c2c(c(=O)n(C)c1=O)CN(Cc1ccc(F)cc1)CN2	Dicer inh 4.3
Nc1nc2c(C(=O)N3CCOCC3)nnn2c2ccccc12	none
CCOC(=O)c1cnc(Nc2ccccc2)nc1C(F)(F)F	none
Cn1c(Cn2cc(C(F)(F)F)ccc2=O)n[nH]c1=S	none
CCS(=O)(=O)n1nc(-c2ccccc2)nc1N	Dicer inh 3.3
CCCSc1nc2ccccc2c(=O)n1C1CCCCC1	none
Cc1cc(C(F)(F)F)cc(NNS(=O)(=O)c2ccc(Cl)cc2Cl)n1	none
COc1ccc(OC)c(C(=O)c2oc3ccc(Br)cc3c2NC(C)=O)c1	none
Cc1cc(C)c(S(=O)(=O)N2CCN(Cc3ccc4c(c3)OCO4)CC2)cc1C	none
CCOC(=O)c1cnc2cc(C)ccn2c1=O	none
COC(=O)/C(C#N)=C/c1ccc(Cl)c(Cl)c1	none
O=C(O)c1ccc(-c2cc(C(F)(F)F)ccc2Cl)o1	none
CCCSc1nnc2c(n1)OC(C)N(C(C)=O)c1ccccc1-2 (stereo not given)	none
O=C(CSc1nc2cc(Cl)ccc2o1)c1ccc(F)cc1	none

Bioassay records from PubChem BioAssay.
